# Data as given in PubChem BioAssay (EPA / NIEHS).
# Values joined by “and” are separate entries in the source; they are usually repeats but may differ in a detail not shown here. Equal entries are not always repeated. Active and inactive are the calls of the source. Rule for the calls: active = hit-call score of the fitted dose curve at least 0.9, where 1 is the maximum; inactive = score below 0.9.
# Test: BSK_hDFCGF_Proliferation: Cell Proliferation Assessment in the BioMAP Diversity Plus: hDFCGF Assay (AID 2283059);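 note: curves fitted for both rise and fall of signal versus DMSO baseline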
# Conditions: primary human foreskin fibroblasts
# Method in brief: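 Sub-confluent human foreskin fibroblast cultures receive test chemical […]. Relative cell number is quantified by sulforhodamine B staining (0.1%, after 10% TCA fixation) at 560 nm, with bidirectional fitting referenced to DMSO.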
SMILES,outcome,AC50
CCOS(=O)(=O)OCC,inactive,
c1nc[nH]n1,inactive,
CC(Cc1ccc(OCC(=O)O)cc1)NCC(O)c1csc(C(F)(F)F)n1 (stereo not drawn),inactive,
CCOP(=S)(NC(C)C)Oc1ccccc1C(=O)OC(C)C (stereo not drawn),inactive,
Nc1ccc2ccccc2c1,inactive,
CCOP(=S)(OCC)SCn1nnc2ccccc2c1=O,inactive,
CCNc1nc(Cl)nc(NC(C)(C)C)n1,inactive,
O=[N+]([O-])c1ccc(Cl)c(Cl)c1,inactive,
COCCOCCO,inactive,
CN(C)C(=O)Cl,inactive,
Cc1c([N+](=O)[O-])cc2c(c1[N+](=O)[O-])C(C)(C)CC2(C)C,,20 µM (active)
Cc1ccc([N+](=O)[O-])cc1C,inactive,
CCN(CC)c1ccccc1,inactive,
ClC(Cl)=C(c1ccc(Cl)cc1)c1ccccc1Cl,,0.742 µM (active)
CCOc1ccc(C(C)(C)COCc2cccc(Oc3ccccc3)c2)cc1,inactive,
COP(=O)(CCC(=O)NCO)OC,inactive,
CCOP(=S)(Oc1ccc([N+](=O)[O-])cc1)c1ccccc1 (stereo not drawn),,6.37 µM (active)
CC(Cl)CN(C)C (stereo not drawn),inactive,
OCC1CO1 (stereo not drawn),inactive,
Cc1ccc(O)cc1C,inactive,
C=CC(=O)OCC(F)(F)C(F)F,,30 µM (active) and 39.7 µM (active)
c1cc2c3c(cccc3c1)CC2,inactive,
Nc1ccc(Cl)cc1,,7.71 µM (active)
CC(C)(C)OOC(C)(C)C,inactive,
CC(C)(C)c1ccccc1OP(=O)(Oc1ccccc1)Oc1ccccc1,,15.6 µM (active)
Cc1cccc(N)c1,,0.148 µM (active)
O=P1(N(CCCl)CCCl)NCCCO1 (stereo not drawn),inactive,
O=S(=O)(F)C(F)(F)C(F)(F)C(F)(F)C(F)(F)C(F)(F)C(F)(F)C(F)(F)C(F)(F)F,inactive,
